Reference: PubChem BioAssay (NCATS)
Records with an inconclusive call do not appear. A structure can be active in one record and inactive in another. Activity calls are given as the source filed them. Unless noted, calls follow the shape of the dose curve; as a rule, active = well fitted curve in the direction sought with a large enough effect; inconclusive = small, poorly fitted or top-dose-only effect, or another doubt; inactive = no such curve, though single readings can be large; an effect the other way counts as inactive or inconclusive.

Key:
[1] = Primary qHTS for small molecule stabilizers of the endoplasmic reticulum resident proteome: Secreted ER Calcium Modulated Protein (SERCaMP) assay (AID 1508630); also: % is scaled to controls: 0 for no effect and ±100 for the full control effect
How it was run: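 The SH-SY5Y reporter protocol was run at 3 concentrations up to 38.3 uM (primary) or 11 concentrations (follow-up): 16 h compound, 100 nM thapsigargin for 4 h, then extracellular luciferase luminescence.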

[2] = A High-Content qHTS Against Drug Library for the Identification of Small Molecules that Inhibit DYT1 Early Onset Primary Dystonia-Associated Cell Pathology (AID 1645839; calls by dose curve; also: series mostly up to about 46 µM)
How it was run: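 Cells were seeded and left for 24 h, then dosed with compound alongside tetracycline induction of mutant EGFP-TorsinA. They were incubated for 48 h, fixed in 4% paraformaldehyde, permeabilized and imaged for mislocalization (%pathology) and cell count.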

[3] = molecular target: Cytochrome P450 2D6 (Homo sapiens) (UniProt P10635); assay: Cytochrome P450 family 2 subfamily D member 6 (CYP2D6) small molecule antagonists: luciferase biochemical (cell-free) qHTS assay (AID 1645840; active = well fitted curve in the direction sought with a large enough effect in the repeat runs; an effect the other way counts as inactive or inconclusive; also: nearly all actives have a fitted effect of over 55% in size; also: potency is read from the fitted curve at half-maximal effect)
How it was run: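 P450-Glo CYP2D6 system: proluciferin substrate converted by enzyme to luciferin, read by luminescence proportional to activity. Enzyme-substrate mix with compound 10 min at room temperature, then NADPH regeneration 1 h before detection reagent.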

[4] = molecular target: Cytochrome P450 2C9 (Homo sapiens) (UniProt P11712); assay: Cytochrome P450 family 2 subfamily C member 9 (CYP2C9) small molecule antagonists: luciferase biochemical (cell-free) qHTS assay (AID 1645842; active = well fitted curve in the direction sought with a large enough effect in the repeat runs; an effect the other way counts as inactive or inconclusive; also: nearly all actives have a fitted effect of over 55% in size; also: potency is read from the fitted curve at half-maximal effect)
How it was run: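 P450-Glo CYP2C9 system: proluciferin substrate with enzyme in mix containing 0.4% BSA, 10 min at room temperature, then NADPH regeneration solution added and incubated 1 h at 37C. Detection reagent stopped reaction; luminescence read after 20 min as RLU.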

[5] = Primary qHTS for inhibitors of nuclear receptor binding SET domain protein 2 (NSD2) in an isogenic RCH-ACV NSD2 p.E1099K mutant (9B) (AID 1645876); also: nearly all actives have a fitted effect of over 70% in size
[6] = Primary qHTS for inhibitors of nuclear receptor binding SET domain protein 2 (NSD2) in an RCH-ACV wild type WT cells (2C) (AID 1645877); also: nearly all actives have a fitted effect of over 70% in size
[7] = molecular target: Cytochrome P450 3A4 (Homo sapiens) (UniProt P08684); assay: Cytochrome P450 family 3 subfamily A member 4 (CYP3A4) small molecule antagonists: luciferase qHTS assay (AID 1645841; active = well fitted curve in the direction sought with a large enough effect in the repeat runs; an effect the other way counts as inactive or inconclusive; also: nearly all actives have a fitted effect of over 45% in size)
How it was run: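 P450-Glo CYP3A4 enzyme with proluciferin substrate preincubated 10 min with compound at room temperature, then NADPH regeneration 1 h. Luciferin detection reagent added for 20 min; luminescence recorded. Ketoconazole positive control.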

[8] = NCATS anti-infectives library activity on HEK293 viability as a counter-qHTS vs the C. elegans viability qHTS (AID 1745854);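 also: HEK293 cells exposed to compounds for 24 hr before the viability read; % is scaled to controls: 0 for no effect and ±100 for the full control effect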
How it was run: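 Compound titrations (final up to 41.7 uM) were incubated with HEK293 cells for 24 hr at 37C under 5% CO2. Viable cells were quantified with CellTiter-Glo after 10 min at ambient temperature.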

[9] = molecular target: Rap guanine nucleotide exchange factor 3 (Homo sapiens) (UniProt O95398); assay: Confirmatory qHTS for antagonist of cAMP-regulated guanine nucleotide exchange factor 3 (EPAC1) (AID 1645880);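 also: plate controls were DMSO only for no effect and full effect of the ATA control for full effect; nearly all actives have a fitted effect of over 55% in size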
How it was run: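 Released BODIPY-GDP fluoresces less than Rap1-bound BODIPY-GDP; the signal is followed at 480/540 nm at 5-min intervals over 30 min, after 5 min at room temperature. Reactions contain 100 nM EPAC1, 250 nM RAP1B-BODIPY-GDP and 50 uM GDP; results are normalized to ATA and DMSO.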

[10] = molecular target: Rap guanine nucleotide exchange factor 3 (Homo sapiens) (UniProt O95398); assay: Confirmatory qHTS for agonist of cAMP-regulated guanine nucleotide exchange factor 3 (EPAC1) (AID 1645881);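 also: EPAC1 catalysed release of BODIPY-GDP from Rap1B seen as fluorescence loss; 100% = effect of cAMP agonist control; nearly all actives have a fitted effect of over 75% in size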
[11] = molecular target: Rap guanine nucleotide exchange factor 4 (Homo sapiens) (UniProt Q8WZA2); assay: Confirmatory qHTS for agonist of cAMP-regulated guanine nucleotide exchange factor 4 (EPAC2) (AID 1645884);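 also: nucleotide exchange releases bodipy-GDP from Rap1 and this lowers its fluorescence; % is scaled to controls: 0 for no effect and ±100 for the full control effect; nearly all actives have a fitted effect of over 65% in size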
[12] = molecular target: Rap guanine nucleotide exchange factor 4 (Homo sapiens) (UniProt Q8WZA2); assay: Confirmatory qHTS for antagonist of cAMP-regulated guanine nucleotide exchange factor 4 (EPAC2) (AID 1645885); also: nearly all actives have a fitted effect of over 25% in size; also: potency is read from the fitted curve at half-maximal effect
[13] = molecular target: Rap guanine nucleotide exchange factor 3 (Homo sapiens) (UniProt O95398); assay: Counterscreen qHTS for antagonist of cAMP-regulated guanine nucleotide exchange factor 3 (EPAC1) (AID 1645888); also: % of control where 0% means no effect
How it was run: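 Rap1B–BODIPY-GDP (250 nM) with 50 uM GDP; compounds pin-transferred to 9.74 nM–152 uM final (activator) or from 7.32 nM upwards (inhibitor). Fluorescence Ex/Em 480/540 nm read at 5 and 30 min, then after adding cAMP or buffer, at room temperature.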

Chain of Cytochrome P450 2D6 (Homo sapiens) (P10635 whole entry, looked up): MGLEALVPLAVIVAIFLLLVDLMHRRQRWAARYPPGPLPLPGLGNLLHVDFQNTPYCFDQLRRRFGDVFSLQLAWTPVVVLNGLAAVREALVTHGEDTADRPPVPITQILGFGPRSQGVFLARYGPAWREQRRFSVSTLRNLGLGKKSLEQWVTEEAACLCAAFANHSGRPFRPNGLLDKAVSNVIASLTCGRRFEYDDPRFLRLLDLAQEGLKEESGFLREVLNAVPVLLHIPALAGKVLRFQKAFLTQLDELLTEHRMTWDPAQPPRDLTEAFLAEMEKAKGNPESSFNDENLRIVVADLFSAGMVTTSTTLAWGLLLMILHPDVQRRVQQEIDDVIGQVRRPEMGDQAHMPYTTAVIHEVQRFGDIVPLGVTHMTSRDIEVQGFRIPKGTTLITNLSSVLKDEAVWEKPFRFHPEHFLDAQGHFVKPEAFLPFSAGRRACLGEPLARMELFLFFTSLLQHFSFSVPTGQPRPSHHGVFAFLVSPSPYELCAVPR
Chain of Rap guanine nucleotide exchange factor 3 (Homo sapiens) (O95398 whole entry, looked up): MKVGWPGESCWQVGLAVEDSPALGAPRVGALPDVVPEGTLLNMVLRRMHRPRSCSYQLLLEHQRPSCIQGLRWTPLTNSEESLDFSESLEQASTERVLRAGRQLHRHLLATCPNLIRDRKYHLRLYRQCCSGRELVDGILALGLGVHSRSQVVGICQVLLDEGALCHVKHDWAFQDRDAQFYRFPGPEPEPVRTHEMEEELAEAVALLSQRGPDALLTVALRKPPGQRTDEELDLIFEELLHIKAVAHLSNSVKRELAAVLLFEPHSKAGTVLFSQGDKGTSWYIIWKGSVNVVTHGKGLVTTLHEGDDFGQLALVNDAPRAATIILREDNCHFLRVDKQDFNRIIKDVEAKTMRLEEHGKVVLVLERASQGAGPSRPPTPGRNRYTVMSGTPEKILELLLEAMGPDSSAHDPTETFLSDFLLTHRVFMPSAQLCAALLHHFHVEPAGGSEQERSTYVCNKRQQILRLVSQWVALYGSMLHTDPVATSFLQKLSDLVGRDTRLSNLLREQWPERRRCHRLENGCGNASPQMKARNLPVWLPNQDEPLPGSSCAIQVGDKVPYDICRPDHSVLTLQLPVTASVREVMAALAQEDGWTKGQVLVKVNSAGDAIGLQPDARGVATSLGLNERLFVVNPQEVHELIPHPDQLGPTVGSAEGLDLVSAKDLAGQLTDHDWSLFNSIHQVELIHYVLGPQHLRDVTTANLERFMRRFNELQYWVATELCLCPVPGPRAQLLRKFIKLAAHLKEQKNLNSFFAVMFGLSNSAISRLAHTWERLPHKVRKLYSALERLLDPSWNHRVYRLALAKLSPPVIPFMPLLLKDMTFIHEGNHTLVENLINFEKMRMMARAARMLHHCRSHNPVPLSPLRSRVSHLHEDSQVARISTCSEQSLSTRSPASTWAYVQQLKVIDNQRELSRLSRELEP
Chain of Rap guanine nucleotide exchange factor 4 (Homo sapiens) (Q8WZA2 whole entry, looked up): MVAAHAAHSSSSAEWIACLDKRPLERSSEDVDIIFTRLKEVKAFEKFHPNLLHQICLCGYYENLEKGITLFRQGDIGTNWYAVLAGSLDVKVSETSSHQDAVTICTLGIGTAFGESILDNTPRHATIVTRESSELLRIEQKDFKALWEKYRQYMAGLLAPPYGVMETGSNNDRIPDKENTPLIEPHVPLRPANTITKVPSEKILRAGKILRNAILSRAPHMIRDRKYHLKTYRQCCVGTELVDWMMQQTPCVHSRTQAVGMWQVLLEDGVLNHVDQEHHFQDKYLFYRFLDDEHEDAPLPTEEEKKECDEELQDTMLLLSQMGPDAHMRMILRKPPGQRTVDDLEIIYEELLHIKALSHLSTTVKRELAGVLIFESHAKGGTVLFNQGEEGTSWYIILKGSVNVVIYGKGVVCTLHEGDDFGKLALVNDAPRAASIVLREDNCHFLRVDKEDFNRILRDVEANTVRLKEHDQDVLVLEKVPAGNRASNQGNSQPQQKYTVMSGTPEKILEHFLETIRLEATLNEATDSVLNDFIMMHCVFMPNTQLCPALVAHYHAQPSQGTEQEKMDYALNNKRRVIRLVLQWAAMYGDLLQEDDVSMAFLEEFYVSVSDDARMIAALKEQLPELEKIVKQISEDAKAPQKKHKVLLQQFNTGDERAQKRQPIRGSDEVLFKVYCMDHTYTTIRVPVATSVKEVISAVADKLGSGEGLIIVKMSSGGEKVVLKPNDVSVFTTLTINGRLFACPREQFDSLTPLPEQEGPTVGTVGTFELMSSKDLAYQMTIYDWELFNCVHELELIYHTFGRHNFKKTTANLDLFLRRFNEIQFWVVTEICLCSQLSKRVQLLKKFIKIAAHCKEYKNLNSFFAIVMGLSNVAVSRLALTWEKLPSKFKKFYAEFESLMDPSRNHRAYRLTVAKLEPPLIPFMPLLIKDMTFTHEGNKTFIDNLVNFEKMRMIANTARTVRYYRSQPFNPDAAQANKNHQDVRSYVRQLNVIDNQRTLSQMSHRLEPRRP
Chain of Cytochrome P450 2C9 (Homo sapiens) (P11712 whole entry, looked up): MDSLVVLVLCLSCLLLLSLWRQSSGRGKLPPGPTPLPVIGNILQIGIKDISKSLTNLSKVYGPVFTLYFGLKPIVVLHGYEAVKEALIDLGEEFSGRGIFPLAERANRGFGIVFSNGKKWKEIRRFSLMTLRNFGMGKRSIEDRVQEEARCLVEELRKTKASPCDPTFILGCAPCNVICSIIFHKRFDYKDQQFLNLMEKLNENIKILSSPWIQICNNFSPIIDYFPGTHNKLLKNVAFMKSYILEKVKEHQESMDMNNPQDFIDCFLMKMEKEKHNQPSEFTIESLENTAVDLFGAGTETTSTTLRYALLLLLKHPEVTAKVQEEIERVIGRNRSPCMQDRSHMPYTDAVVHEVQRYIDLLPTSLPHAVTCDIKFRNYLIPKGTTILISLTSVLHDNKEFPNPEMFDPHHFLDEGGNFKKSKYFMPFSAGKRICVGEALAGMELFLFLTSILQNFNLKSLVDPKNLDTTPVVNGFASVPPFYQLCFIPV
Chain of Cytochrome P450 3A4 (Homo sapiens) (P08684 whole entry, looked up): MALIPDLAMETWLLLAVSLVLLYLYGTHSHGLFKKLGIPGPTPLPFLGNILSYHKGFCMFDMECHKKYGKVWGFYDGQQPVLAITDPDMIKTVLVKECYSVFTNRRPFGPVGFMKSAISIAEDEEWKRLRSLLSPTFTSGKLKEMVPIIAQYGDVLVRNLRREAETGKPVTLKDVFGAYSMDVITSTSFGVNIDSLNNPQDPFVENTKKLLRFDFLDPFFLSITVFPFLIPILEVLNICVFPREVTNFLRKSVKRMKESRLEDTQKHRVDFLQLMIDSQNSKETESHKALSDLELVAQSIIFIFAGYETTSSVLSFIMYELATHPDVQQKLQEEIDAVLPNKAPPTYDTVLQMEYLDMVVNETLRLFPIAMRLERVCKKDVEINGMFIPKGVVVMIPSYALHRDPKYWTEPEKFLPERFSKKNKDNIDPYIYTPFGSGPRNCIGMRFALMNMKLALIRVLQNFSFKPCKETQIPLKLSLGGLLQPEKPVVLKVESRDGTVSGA

Cc1cccc(C(=O)O)c1O
inactive: outcome [1] | Potency [2] | Potency [3] | Potency [4] | Potency [5] | Potency [6]

CC1CCc2cc(F)cc3c(=O)c(C(=O)O)cn1c23 (stereo not given)
inactive: outcome [1] | % pathology change, negative = correction [2] -13.4% [at 9.22 µM] | Potency [3] | Potency [4] | Potency [5] | Potency [6]

Cc1cccc(C)c1NC(=O)CC12CCCN1CCC2
inactive: outcome [1] | Potency [2] | Potency [3] | Potency [4] | Potency [5] | Potency [6]

Cc1c(C)c2c(c(C)c1OC(=O)c1cccnc1)CC[C@@](C)(CCC[C@H](C)CCC[C@H](C)CCCC(C)C)O2
inactive: outcome [1] | Potency [2] | Potency [3] | Potency [4] | Potency [5] | Potency [6]

O=C1c2ccccc2S(=O)(=O)N1CCCCN1CCN(c2ncccn2)CC1
inactive: outcome [1] | Potency [2] | Potency [5] | Potency [6]
active: Potency [3] 0.871 µM | Potency [4] 11 µM

Cc1[nH]c(C)c(Cl)c(=O)c1Cl
inactive: outcome [1] | Potency [2] | Potency [3] | Potency [4] | Potency [5] | Potency [6]

Nc1ccncc1N
inactive: outcome [1] | Potency [2] | Potency [3] | Potency [4] | Potency [5] | Potency [6]

C[C@H]1COc2c(C3(N)CC3)c(F)cc3c(=O)c(C(=O)O)cn1c23
inactive: outcome [1] | Potency [2] | Potency [3] | Potency [4] | Potency [5] | Potency [6]

Cc1cc(NC(=O)C2=C(O)c3ccccc3S(=O)(=O)N2C)no1
inactive: outcome [1] | Potency [2] | Potency [3] | Potency [4] | Potency [5] | Potency [6]

Nc1ncnc(Nc2ccccc2)n1
inactive: outcome [1] | Potency [2] | Potency [3] | Potency [4] | Potency [5] | Potency [6]

CC[N+](CC)(CC(=O)Nc1c(C)cccc1C)Cc1ccccc1
inactive: outcome [1] | Potency [2] | Potency [3] | Potency [4] | Potency [5] | Potency [6]

Cc1ccc(S(=O)(=O)NC(=O)NC2CCCCCCC2)cc1
active: Potency [4] 17.4 µM
inactive: outcome [1] | Potency [2] | Potency [3] | Potency [5] | Potency [6]

CCCCCCCC(=O)OCC(COC(=O)CCCCCCC)OC(=O)CCCCCCC
inactive: outcome [1] | Potency [2] | Potency [3] | Potency [4] | Potency [5] | Potency [6]

CC(C)CCCC(C)CCCC(C)CCCCC(C)CCCC(C)CCCC(C)C (stereo not given)
inactive: outcome [1] | Potency [2] | Potency [3] | Potency [4] | Potency [5] | Potency [6]

COc1ccccc1OC(=O)Oc1ccccc1OC
inactive: outcome [1] | Potency [2] | Potency [3] | Potency [4] | Potency [5] | Potency [6]

O=C(O)Cc1cn(-c2ccccc2)nc1-c1ccc(Cl)cc1
inactive: Potency [2] | Potency [3]
active: Potency [4] 4.36 µM

CCCCC1(COC(=O)CCC(=O)O)C(=O)N(c2ccccc2)N(c2ccccc2)C1=O
inactive: outcome [1] | Potency [2] | Potency [5] | Potency [6]

CN1C(C)(C)CCCC1(C)C
active: Potency [3] 3.89 µM
inactive: outcome [1] | Potency [2] | Potency [5] | Potency [6]

CN[C@@H]1[C@H](O)[C@H](NC)[C@H]2O[C@@]3(O)C(=O)C[C@@H](C)O[C@H]3O[C@@H]2[C@H]1O
inactive: outcome [1] | Potency [2] | Potency [4] | Potency [5]

Cc1cc(OI)c(C(C)C)cc1-c1cc(C(C)C)c(OI)cc1C
inactive: outcome [1] | Potency [2] | Potency [5] | Potency [6]
active: Potency [4] 12.3 µM

C[C@@H](N)C(=O)O
inactive: Potency [2] | Potency [3] | outcome [7] | Potency [4] | Potency [5] | Potency [6]

C=CCOc1ccccc1OCC(O)CNC(C)C (stereo not given)
active: Potency [3] 13.8 µM
inactive: outcome [1] | Potency [2] | Potency [4] | outcome [8]

COc1ccc(NS(=O)(=O)c2ccc(N)cc2)nn1
inactive: Potency [2]

CC(C)(C)C(=O)OCOC(=O)[C@@H]1N2C(=O)[C@@H](NC(=O)[C@H](N)c3ccccc3)[C@H]2SC1(C)C
inactive: outcome [1] | Potency [2] | Potency [3] | Potency [5]

COc1ccc(-c2cc(=O)c3c(O)cc(O[C@@H]4O[C@H](CO[C@@H]5O[C@@H](C)[C@H](O)[C@@H](O)[C@H]5O)[C@@H](O)[C@H](O)[C@H]4O)cc3o2)cc1O
inactive: outcome [1] | Potency [3] | Potency [4] | Potency [5] | Potency [6]

CC(=O)OC[C@H]1O[C@@](COC(C)=O)(O[C@H]2O[C@H](COC(C)=O)[C@@H](OC(C)=O)[C@H](OC(C)=O)[C@H]2OC(C)=O)[C@@H](OC(C)=O)[C@@H]1OC(C)=O
inactive: outcome [1] | Potency [2] | Potency [3] | Potency [5]

N[C@@H](Cc1ccc(O)cc1)C(=O)O
inactive: % pathology change, negative = correction [2] -10.7% [at 9.22 µM]

CC(C)C[C@@H](N)C(=O)O
inactive: outcome [1] | Potency [2] | Potency [5] | Potency [6]

Cc1c(N(C)C)c(=O)n(-c2ccccc2)n1C
inactive: outcome [1] | Potency [2] | Potency [3] | Potency [5] | Potency [6]

Cc1ccsc1/C=C/C1=NCCCN1C
inactive: outcome [1] | Potency [2] | Potency [5] | Potency [6]

COc1ccc2cc(CCC(C)=O)ccc2c1
inactive: outcome [1] | Potency [2] | Potency [4] | Potency [5] | Potency [6] | outcome [9] | outcome [10] | outcome [11] | outcome [13] | outcome [8]
8.79 µM (active) and inactive: Potency [12]

CC(=O)N[C@@H](CC(C)C)C(=O)O
inactive: outcome [1] | Potency [2] | Potency [5] | Potency [6]

C/C(=C(\CCO)SS/C(CCO)=C(\C)N(C=O)Cc1cnc(C)nc1N)N(C=O)Cc1cnc(C)nc1N
inactive: outcome [1] | Potency [2] | Potency [4] | Potency [5] | Potency [6]
